A selection: hits, their analogues and other compounds. The true share with any hit is near 0.79%.
E coli growth-1: E. coli growth inhibition; OD600 absorbance (test concentration not listed); AID 1053175; hit rate 0.21% among 330,000; Escherichia coli growth, OD600, 23 h; stronger effect = lower value;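 active = OD600 absorbance below the run mean of sample wells minus 3.6 SD, in any replicate, cut at about 0.56 in these data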
AI-2 QS mod: modulates the Vibrio harveyi AI-2 quorum sensing system | Vibrio harveyi JMH597 AI-2 luminescence/OD600 ratio, 9 h; stronger effect = lower value; strain lacks LuxN and CqsS sensors; 0 = neutral-control median | activity change, % at 7.5 µM | hit rate 0.4% among 300,000; in the data active = activity change below about -75%, passing the limit was not always enough; inconclusive = no clear call, values can overlap the other calls;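 note: luminescence divided by OD600 gain over 9 h not by final OD600 alone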
AddAB inh: less growth of phage-infected E. coli with AddAB; hit rate 0.29% among 330,000; E. coli expressing H. pylori AddAB, absorbance growth; AID 435030; inhibition, % at 11.9 µM; in the data active = inhibition above about 12%;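 note: 0% = vehicle wells of infected cells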
phage Ecoli inh: E. coli growth loss with phage present | AID 651602 | growth absorbance | inhibition, % at 11.9 µM | hit rate 0.26% among 360,000; in the data active = inhibition above about 11%
Tat transport: E. coli Tat transport inhibition; inhibition, % at 10 µM; AID 488895; E. coli MC4100 TorA-mCherry Tat export, fluorescence; hit rate 0.036% among 340,000;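 active = mean replicate inhibition at least 50% and at least half of replicates individually reaching 50%; inconclusive = only one of the two criteria met; inactive = neither criterion met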;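 note: exported cargo escapes ClpAP degradation while cytoplasmic cargo is degraded and loses fluorescence; 0% = median of neutral control wells and 100% = median of NaSCN control wells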
E coli growth-2: reduces bacterial viability in AddAB counter-screen | E. coli V3065 growth, OD600 absorbance, 18 h | inhibition, % at 11.9 µM | hit rate 0.27% among 330,000 | AID 449728;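 active = inhibition above the campaign's mean inhibition across all tested compounds plus 3 SD, cut at about 9.9% in these data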;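 note: uninfected addAB+ strain grown without phage in ampicillin broth; 0% = DMSO wells and 100% = ciprofloxacin 0.95 µg/ml wells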
AddAB conf: confirmation screen: growth loss of phage-infected E. coli expressing H. pylori AddAB. shares compounds with AddAB inh. E. coli V3065 expressing H. pylori AddAB, T4 phage, OD; T4 phage with gene 2 nonsense mutations. inhibition, % at 11.9 µM. hit rate 64% among 880;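 active = mean inhibition above a set limit taken from the earlier primary screen, cut at about 13% in these data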;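 note: higher means less bacterial growth since AddAB block lets phage replicate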
RecBCD counter: counter-screen: growth loss of RecBCD+ E. coli with mutant T4 phage. shares compounds with AddAB inh. E. coli V66 + mutant T4 phage, OD growth. hit rate 73% among 880. inhibition, % at 11.9 µM;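 active = mean inhibition above the mean of solvent-only control wells plus 3 SD, cut at about 4% in these data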;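 note: optical density read after an 18 h incubation at 37 °C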
bact viab count: reduces bacterial viability, AddAB inhibitor counter-screen; inhibition, % at 11.9 µM; absorbance (AddAB counterscreen); shares compounds with AddAB inh; hit rate 35% among 880; in the data active = inhibition above about 25%
RecBCD conf: confirmation: growth loss of phage-infected RecBCD+ E. coli (RecBCD inhibitor screen); shares compounds with phage Ecoli inh; E. coli V66 + T4 2- phage, growth OD; inhibition, % at 11.9 µM; hit rate 45% among 890;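 active = mean inhibition over triplicates exceeding the hit threshold derived in the original primary screen, cut at about 11% in these data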
Ecoli viability: inhibits E. coli viability, flagging RecBCD hits as nonselective | shares compounds with phage Ecoli inh | absorbance (OD) growth | inhibition, % at 11.9 µM | hit rate 29% among 890 | AID 651983; in the data active = inhibition above about 20%;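 note: E. coli strain V66 grown with compound alone and no phage infection; 0% = bacteria with DMSO vehicle only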
AddAB phage OD: growth loss of phage-infected AddAB E. coli, RecBCD counter-screen. hit rate 45% among 890. AID 651984. E. coli expressing H. pylori AddAB + T4 phage, OD growth; gene 2 mutant T4, recBCD-deleted host. shares compounds with phage Ecoli inh. inhibition, % at 11.9 µM;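 active = mean inhibition above the solvent-only control wells' mean plus 3 SD, cut at about 22% in these data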;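 note: higher means less bacterial growth from phage killing when AddAB is blocked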
Numbers without * were called inactive; ? = inconclusive; · = not tested or not shown.

SMILES	E coli growth-1	AI-2 QS mod	AddAB inh	phage Ecoli inh	Tat transport	E coli growth-2	AddAB conf	RecBCD counter	bact viab count	RecBCD conf	Ecoli viability	AddAB phage OD
O=C(NN=Cc1cccs1)C(=O)Nc1cccc(Cl)c1	0.73	·	·	·	·	·	·	·	·	·	·	·
O=c1c2ccccc2nc(N/N=C/c2c(O)ccc3ccccc23)n1O	·	-11	19*	21*	4	24*	24*	21*	17	12*	16	17
CNC(CC(C)C)C(=O)NC1C(=O)NC(CC(N)=O)C(=O)NC2C(=O)NC3C(=O)NC(C(=O)NC(C(=O)O)c4cc(O)cc(O)c4-c4cc3ccc4O)C(O)c3ccc(c(Cl)c3)Oc3cc2cc(c3OC2OC(CO)C(O)C(O)C2OC2CC(C)(N)C(O)C(C)O2)Oc2ccc(cc2Cl)C1O (configuration not stated)	·	13	-2	11*	-35	1	·	·	·	4	8	15
O=C(O)CCCC=CCC1C(O)CC(O)C1C=CC(O)COc1cccc(Cl)c1 (configuration not stated)	0.69	·	·	·	·	·	·	·	·	·	·	·
N=C(N)SCc1ccc(Cl)cc1Cl	0.12*	5	82*	72*	-6	68*	86*	66*	89*	68*	69*	90*
O=C(CN1C(=O)S/C(=C\c2ccccc2)C1=O)NNC(=O)c1ccccc1O	0.7	22	19*	14*	-8	17*	16*	14*	12	6	7	7
O=C(CSc1nc2ccccc2o1)NN=Cc1ccco1	0.71	·	·	·	·	·	·	·	·	·	·	·
COC(=O)C=Cc1ccccc1S(=O)(=O)N(Cc1ccccc1)Cc1ccco1	0.66	·	·	·	·	·	·	·	·	·	·	·
O=C(CNc1ccc2ccccc2c1)NN=Cc1ccc([N+](=O)[O-])o1	0.64	·	·	·	·	·	·	·	·	·	·	·
Cc1cccc(C)c1OCC(=O)NN=Cc1cc2c(cc1[N+](=O)[O-])OCO2	0.71	·	·	·	·	·	·	·	·	·	·	·
Nc1nc(SCc2ccccc2)c2[nH]cnc2n1	0.67	15	0	2	-2	2	·	·	·	·	·	·
COc1cccc(C=NNC(=O)c2ccc(OCc3cccc(Br)c3)cc2)c1	0.65	·	·	·	·	·	·	·	·	·	·	·
O=C(N/N=C/c1ccc([N+](=O)[O-])o1)C1CC1	·	?	100*	35*	7	73*	99*	23*	71*	12*	17	100*
CCOc1ccc(NC(=O)Cn2cc(C(=O)c3ccco3)c3ccccc32)cc1	0.63	·	13*	12*	2	14*	10	9.7*	12	7	11	5
O=C(O)c1cccc(NC(=S)NN=Cc2ccccn2)c1	0.69	·	·	·	·	·	·	·	·	·	·	·
CC(C)(C)c1ccc(OCCCC(=O)NNC(=O)c2ccccc2O)cc1	0.71	36	20*	13*	11	14*	7	10*	4	8	8	9
CN(Cc1ccccc1C#N)S(=O)(=O)c1cccs1	0.7	21	4	5	7	2	·	·	·	·	·	·
Cc1ccc(C(=O)N/N=C/c2ccc(-c3ccccc3[N+](=O)[O-])o2)cn1	·	9	1	1	-4	-1	·	·	·	·	·	·
COc1ccc(NC(=O)Cn2cc(C(=O)c3ccco3)c3ccccc32)cc1	0.64	38	16*	18*	-4	18*	13*	13*	15	8	12	16
O=C(O)c1ccccc1C(=O)Nc1ccc(Oc2cccc3ccccc23)cc1	0.6	41	·	2	8	·	·	·	·	·	·	·
[N-]=[N+]=NC1C[C@H](n2ccc(=O)[nH]c2=O)O[C@@H]1CO (some centres not stated)	·	19	37*	32*	-1	38*	94*	20*	77*	41*	28*	85*
COc1ccc(NCC(=O)Nc2ccc(C#N)cc2)cc1Cl	0.59	0	1	3	-8	-2	·	·	·	·	·	·
CCCCC(=O)NC(c1ccco1)c1cc(Cl)c2cccnc2c1O (configuration not stated)	0.71	-18	16*	21*	2	24*	18*	18*	15	10	12	15
Cc1onc(-c2ccccc2)c1C(=O)NC(=S)NNC(=O)c1ccc(O)cc1O	0.56	-1	20*	15*	2	20*	13*	14*	18	9	11	25*
CC=C(C)C(=O)N1CC2(CC(c3cccc(NC(=O)CCCCC)c3)=NO2)CC1C(N)=O (configuration not stated)	0.67	·	·	·	·	·	·	·	·	·	·	·
SMILES	E coli growth-1	AI-2 QS mod	AddAB inh	phage Ecoli inh	Tat transport	E coli growth-2	AddAB conf	RecBCD counter	bact viab count	RecBCD conf	Ecoli viability	AddAB phage OD
Clc1ccc2oc(-c3cccnc3)nc2c1	0.69	17	-2	1	0	-3	·	·	·	·	·	·
O=C(NNC(=S)NC(=O)c1ccccc1[N+](=O)[O-])c1ccccc1O	0.44*	5	17*	13*	-6	17*	11	14*	16	2	6	14
COc1ccc(Cl)cc1C(Nc1cccnc1)c1ccc2cccnc2c1O (configuration not stated)	0.72	-82*	14*	16*	2	23*	8	12*	8	7	9	6
COc1ccc(-c2cc(N3CCCC3)n3ncnc3n2)cc1	0.65	11	17*	14*	-8	20*	21*	14*	15	9	12	18
CC=CC=CC(=O)Nc1cccc(C2=NOC3(C2)CC(C(N)=O)N(C(=O)C(c2ccccc2)c2ccccc2)C3)c1 (configuration not stated)	0.69	·	·	·	·	·	·	·	·	·	·	·
O=C(O)CCC(=NNC(=O)CNC(=O)Cc1ccccc1)c1ccccc1	0.69	·	·	·	·	·	·	·	·	·	·	·

Source: PubChem
